Records with an inconclusive call do not appear. This is one part of the list. Entries that show only a call come without a potency. Calls of active or inactive are those of the source. Calls come from the whole dose curve; as a rule, active = well fitted curve in the direction sought with a large enough effect; inconclusive = small, poorly fitted or top-dose-only effect, or another doubt; inactive = no such curve, though single readings can be large; an effect the other way counts as inactive or inconclusive.
Assays:
3D7 = experiment: qHTS profiling for inhibitors of Plasmodium falciparum proliferation (AID 504749); note: nearly all actives have a fitted effect of over 60% in size; conditions: P. falciparum in erythrocytes, SYBR Green DNA, 72 h; series mostly up to 28.7 µM
How it was run: (§1)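 P. falciparum-infected erythrocytes (0.3% parasitemia, 2.5% hematocrit) incubated with compound 72 h at 37 C, 5% CO2. Parasite DNA detected by SYBR Green after lysis, overnight at room temperature; normalised to 0.29 uM artemisinin and DMSO.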

CP217 = experiment: as above; conditions: P. falciparum in erythrocytes, SYBR Green DNA, 72 h; series mostly up to 28.7 µM
How it was run: as §1

CP250 = experiment: as above; conditions: P. falciparum in erythrocytes, SYBR Green DNA, 72 h; series mostly up to 28.7 µM
How it was run: as §1

CP260 = experiment: as above; conditions: P. falciparum in erythrocytes, SYBR Green DNA, 72 h; series mostly up to 28.7 µM
How it was run: as §1

CP265 = experiment: as above; conditions: P. falciparum in erythrocytes, SYBR Green DNA, 72 h; series mostly up to 28.7 µM
How it was run: as §1

CP286 = experiment: as above; conditions: P. falciparum in erythrocytes, SYBR Green DNA, 72 h; series mostly up to 28.7 µM
How it was run: as §1

DIV14 = experiment: as above; conditions: P. falciparum in erythrocytes, SYBR Green DNA, 72 h; series mostly up to 28.7 µM
How it was run: as §1

ECU = experiment: as above; conditions: P. falciparum in erythrocytes, SYBR Green DNA, 72 h; series mostly up to 28.7 µM
How it was run: as §1

N140 = experiment: as above; conditions: P. falciparum in erythrocytes, SYBR Green DNA, 72 h; series mostly up to 28.7 µM
How it was run: as §1

P93_24 = experiment: as above; conditions: P. falciparum in erythrocytes, SYBR Green DNA, 72 h; series mostly up to 28.7 µM
How it was run: as §1

PAD = experiment: as above; conditions: P. falciparum in erythrocytes, SYBR Green DNA, 72 h; series mostly up to 28.7 µM
How it was run: as §1

PC15 = experiment: as above; conditions: P. falciparum in erythrocytes, SYBR Green DNA, 72 h; series mostly up to 28.7 µM
How it was run: as §1

SC27B = experiment: as above; conditions: P. falciparum in erythrocytes, SYBR Green DNA, 72 h; series mostly up to 28.7 µM
How it was run: as §1

TAB165 = experiment: as above; conditions: P. falciparum in erythrocytes, SYBR Green DNA, 72 h; series mostly up to 28.7 µM
How it was run: as §1

[1] = target: Ubiquitin carboxyl-terminal hydrolase 1 (Homo sapiens) (UniProt O94782); experiment: Inhibitors of USP1/UAF1: Pilot qHTS (AID 504865);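 note: rhodamine fluorescence freed from ubiquitin-rhodamine substrate followed over time; top concentration of the series differs between compounds; nearly all actives have a fitted effect of over 35% in size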
How it was run: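 USP1/UAF1 complex (1nM) preincubated with compound 15 min at room temperature, then Ub-Rho substrate (150nM final) added. Fluorescence read kinetically at 480/540 nm, 6 reads every 60 seconds. Buffer: 50mM HEPES pH 7.8, 0.5mM EDTA, 0.1 mg/ml BSA, 1mM TCEP, 0.01% Tween-20.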

[2] = target: Tyrosyl-DNA phosphodiesterase 1 (Homo sapiens) (UniProt Q9NUW8); experiment: Confirmation Assay for Inhibitors of Tyrosyl-DNA Phosphodiesterase (TDP1) (AID 489007); conditions: recombinant human TDP1 enzymatic activity, dose-response; note: potency is the fitted concentration of half-maximal effect; nearly all actives have a fitted effect of over 40% in size
How it was run: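 Tdp1 1 nM + cpd, 15 min RT; add biotin/phosphotyrosine-FITC oligo 15 nM, 5 min RT; add AS donor/acceptor beads 10 ug/ml, 10 min RT; read AlphaScreen. No-enzyme wells = max signal.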

[3] = target: DNA polymerase iota (Homo sapiens) (UniProt Q9UNA4); experiment: qHTS for Inhibitors of Polymerase Iota: Confirmatory Assay for Cherry-picked Compounds (AID 720496); conditions: Pol iota primer extension, TAMRA/BHQ fluorescence; note: potency is the fitted concentration of half-maximal effect
How it was run: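 Buffer-only wells, without enzyme, serve as negative control. Test wells hold 10 nM Pol iota preincubated 15 min with compound before 50 nM final fluorogenic DNA substrate is added; signal is read at 0 and 10 min.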

[4] = target: Bifunctional 3'-5' exonuclease/ATP-dependent helicase WRN (Homo sapiens) (UniProt Q14191); experiment: qHTS for Inhibitors of WRN Helicase: Confirmatory Assay for Cherry-picked Compounds. (AID 720497); conditions: WRN helicase DNA unwinding, fluorescence kinetic; note: potency is the fitted concentration of half-maximal effect; nearly all actives have a fitted effect of over 65% in size
How it was run: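 WRN at 20 nM final was preincubated with compound for 15 min at room temperature; the reaction was started with 100 nM forked duplex oligonucleotide and 2 mM ATP (final). Red fluorescence (ex 525/em 598 nm) was read kinetically, with inhibition normalized to enzyme-only and buffer-only wells.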

[5] = qHTS for Inhibitors of WRN Helicase: Thiazole Orange DNA Binding Counterscreen (AID 720499);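 note: drop in dye fluorescence marks compound binding to DNA; nearly all actives have a fitted effect of over 60% in size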
How it was run: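 Compounds were pin-transferred into 50 nM unlabeled DNA premixed with 100 nM thiazole orange. After 15 min at room temperature, fluorescence (ex 480 nm, em 530 nm) was read; loss of signal flags dye displacement from nonspecific DNA binders.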

[6] = target: RecQ-like DNA helicase BLM (Homo sapiens) (UniProt P54132); experiment: qHTS for Inhibitors of WRN Helicase: BLM Helicase Counterscreen for WRN Inhibitors (AID 720503); conditions: Recombinant BLM helicase DNA unwinding, red fluorescence; note: potency is the fitted concentration of half-maximal effect; nearly all actives have a fitted effect of over 60% in size
How it was run: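 1 nM BLM, Tris pH 8.0/NaCl/MgCl2/DTT/Tween-20; cpd preinc 15 min RT; start w/ 100 nM DNA + 2 mM ATP final; fluorescence (ex 525/em 598) two reads 15 min apart; normalized to enzyme-free and DMSO controls.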

Chain of Ubiquitin carboxyl-terminal hydrolase 1 (Homo sapiens) (O94782 whole entry, looked up): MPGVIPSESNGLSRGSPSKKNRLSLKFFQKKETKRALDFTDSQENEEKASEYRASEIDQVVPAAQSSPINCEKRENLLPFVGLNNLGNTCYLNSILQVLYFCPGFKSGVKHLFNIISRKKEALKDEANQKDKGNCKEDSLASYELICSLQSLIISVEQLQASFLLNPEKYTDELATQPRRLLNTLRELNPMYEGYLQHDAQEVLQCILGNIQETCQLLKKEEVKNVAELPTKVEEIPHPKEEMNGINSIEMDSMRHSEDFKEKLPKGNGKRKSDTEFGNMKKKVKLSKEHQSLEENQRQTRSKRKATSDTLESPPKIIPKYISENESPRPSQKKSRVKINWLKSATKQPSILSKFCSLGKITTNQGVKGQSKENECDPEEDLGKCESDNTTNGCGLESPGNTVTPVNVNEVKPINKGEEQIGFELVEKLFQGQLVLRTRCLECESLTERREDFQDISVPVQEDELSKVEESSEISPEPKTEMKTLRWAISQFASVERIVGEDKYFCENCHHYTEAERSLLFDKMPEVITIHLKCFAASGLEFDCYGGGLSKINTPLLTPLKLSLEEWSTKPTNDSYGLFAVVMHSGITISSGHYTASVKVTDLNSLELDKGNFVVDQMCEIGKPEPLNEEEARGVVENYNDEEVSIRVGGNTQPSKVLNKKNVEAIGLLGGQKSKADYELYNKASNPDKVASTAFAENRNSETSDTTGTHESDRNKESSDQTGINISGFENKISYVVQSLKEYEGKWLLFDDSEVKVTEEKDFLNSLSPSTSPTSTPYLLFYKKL
Chain of Tyrosyl-DNA phosphodiesterase 1 (Homo sapiens) (Q9NUW8 whole entry, looked up): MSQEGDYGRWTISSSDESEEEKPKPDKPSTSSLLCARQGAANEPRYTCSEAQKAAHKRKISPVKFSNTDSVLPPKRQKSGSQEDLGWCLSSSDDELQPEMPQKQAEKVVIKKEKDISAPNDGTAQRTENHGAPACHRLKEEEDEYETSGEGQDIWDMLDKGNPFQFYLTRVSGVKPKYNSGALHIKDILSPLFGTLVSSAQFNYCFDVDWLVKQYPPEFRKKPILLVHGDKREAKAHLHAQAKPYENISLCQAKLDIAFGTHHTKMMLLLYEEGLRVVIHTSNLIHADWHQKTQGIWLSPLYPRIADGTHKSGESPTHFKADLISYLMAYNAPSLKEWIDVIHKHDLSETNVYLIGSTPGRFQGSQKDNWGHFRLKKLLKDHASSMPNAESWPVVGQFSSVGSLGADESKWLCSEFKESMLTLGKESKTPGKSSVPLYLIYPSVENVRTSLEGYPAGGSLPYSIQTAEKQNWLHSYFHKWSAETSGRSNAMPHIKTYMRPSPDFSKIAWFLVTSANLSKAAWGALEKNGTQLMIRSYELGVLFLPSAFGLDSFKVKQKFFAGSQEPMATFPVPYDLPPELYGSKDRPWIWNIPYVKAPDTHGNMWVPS
Chain of DNA polymerase iota (Homo sapiens) (Q9UNA4 whole entry, looked up): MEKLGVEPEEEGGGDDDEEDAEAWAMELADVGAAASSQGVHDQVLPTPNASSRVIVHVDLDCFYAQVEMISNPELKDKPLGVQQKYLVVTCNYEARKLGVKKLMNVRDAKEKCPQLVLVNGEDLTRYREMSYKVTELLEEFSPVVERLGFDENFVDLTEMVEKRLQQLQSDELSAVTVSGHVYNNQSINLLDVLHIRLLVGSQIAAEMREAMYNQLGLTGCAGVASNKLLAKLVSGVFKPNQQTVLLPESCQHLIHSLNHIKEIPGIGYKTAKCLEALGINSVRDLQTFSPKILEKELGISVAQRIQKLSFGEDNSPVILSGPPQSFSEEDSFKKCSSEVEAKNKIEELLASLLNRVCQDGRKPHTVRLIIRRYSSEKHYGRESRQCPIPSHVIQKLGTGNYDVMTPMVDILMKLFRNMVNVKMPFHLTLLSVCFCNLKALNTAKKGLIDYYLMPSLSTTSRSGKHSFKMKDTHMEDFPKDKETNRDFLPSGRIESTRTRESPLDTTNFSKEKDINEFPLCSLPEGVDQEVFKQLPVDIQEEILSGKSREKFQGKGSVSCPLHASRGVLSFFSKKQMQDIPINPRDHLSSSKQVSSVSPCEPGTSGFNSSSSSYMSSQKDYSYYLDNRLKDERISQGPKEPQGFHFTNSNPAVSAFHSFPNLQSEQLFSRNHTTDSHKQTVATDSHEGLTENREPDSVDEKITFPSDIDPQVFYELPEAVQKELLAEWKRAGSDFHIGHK
Chain of Bifunctional 3'-5' exonuclease/ATP-dependent helicase WRN (Homo sapiens) (Q14191 whole entry, looked up): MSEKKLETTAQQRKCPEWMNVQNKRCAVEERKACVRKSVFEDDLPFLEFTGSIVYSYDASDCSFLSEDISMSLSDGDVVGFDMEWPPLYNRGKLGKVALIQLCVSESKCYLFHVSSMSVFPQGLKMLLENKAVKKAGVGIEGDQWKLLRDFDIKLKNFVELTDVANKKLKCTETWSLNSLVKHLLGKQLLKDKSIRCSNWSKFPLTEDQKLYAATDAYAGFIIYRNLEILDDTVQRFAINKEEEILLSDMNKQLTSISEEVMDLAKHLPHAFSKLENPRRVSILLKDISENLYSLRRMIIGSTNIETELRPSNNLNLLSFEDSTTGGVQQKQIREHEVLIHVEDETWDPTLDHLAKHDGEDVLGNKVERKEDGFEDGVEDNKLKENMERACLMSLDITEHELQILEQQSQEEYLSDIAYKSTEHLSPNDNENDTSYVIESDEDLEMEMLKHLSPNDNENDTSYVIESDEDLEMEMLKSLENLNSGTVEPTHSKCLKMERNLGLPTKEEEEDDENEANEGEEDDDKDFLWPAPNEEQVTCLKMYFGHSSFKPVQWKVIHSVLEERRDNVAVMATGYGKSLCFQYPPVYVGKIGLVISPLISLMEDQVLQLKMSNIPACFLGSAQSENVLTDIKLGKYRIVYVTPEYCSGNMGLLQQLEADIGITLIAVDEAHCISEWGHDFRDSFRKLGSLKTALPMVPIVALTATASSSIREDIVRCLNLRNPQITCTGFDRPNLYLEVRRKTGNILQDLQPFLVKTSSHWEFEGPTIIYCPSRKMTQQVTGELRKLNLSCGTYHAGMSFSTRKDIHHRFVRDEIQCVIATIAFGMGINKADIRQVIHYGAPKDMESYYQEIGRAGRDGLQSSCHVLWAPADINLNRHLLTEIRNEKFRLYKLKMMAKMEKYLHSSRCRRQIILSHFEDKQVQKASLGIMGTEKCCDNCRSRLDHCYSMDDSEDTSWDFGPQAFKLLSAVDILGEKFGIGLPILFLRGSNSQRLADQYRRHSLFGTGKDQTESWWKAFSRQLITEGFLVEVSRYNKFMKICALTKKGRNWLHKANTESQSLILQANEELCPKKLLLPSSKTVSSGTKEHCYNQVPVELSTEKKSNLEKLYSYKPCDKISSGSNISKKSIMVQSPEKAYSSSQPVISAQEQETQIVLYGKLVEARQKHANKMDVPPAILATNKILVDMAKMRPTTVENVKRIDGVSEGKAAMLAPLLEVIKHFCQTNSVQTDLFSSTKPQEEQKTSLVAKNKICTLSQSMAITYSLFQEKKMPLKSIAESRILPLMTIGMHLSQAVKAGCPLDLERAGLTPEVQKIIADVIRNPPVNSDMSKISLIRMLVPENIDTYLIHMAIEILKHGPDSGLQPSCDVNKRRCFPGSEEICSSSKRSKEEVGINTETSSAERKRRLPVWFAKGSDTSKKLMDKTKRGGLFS
Chain of RecQ-like DNA helicase BLM (Homo sapiens) (P54132 whole entry, looked up): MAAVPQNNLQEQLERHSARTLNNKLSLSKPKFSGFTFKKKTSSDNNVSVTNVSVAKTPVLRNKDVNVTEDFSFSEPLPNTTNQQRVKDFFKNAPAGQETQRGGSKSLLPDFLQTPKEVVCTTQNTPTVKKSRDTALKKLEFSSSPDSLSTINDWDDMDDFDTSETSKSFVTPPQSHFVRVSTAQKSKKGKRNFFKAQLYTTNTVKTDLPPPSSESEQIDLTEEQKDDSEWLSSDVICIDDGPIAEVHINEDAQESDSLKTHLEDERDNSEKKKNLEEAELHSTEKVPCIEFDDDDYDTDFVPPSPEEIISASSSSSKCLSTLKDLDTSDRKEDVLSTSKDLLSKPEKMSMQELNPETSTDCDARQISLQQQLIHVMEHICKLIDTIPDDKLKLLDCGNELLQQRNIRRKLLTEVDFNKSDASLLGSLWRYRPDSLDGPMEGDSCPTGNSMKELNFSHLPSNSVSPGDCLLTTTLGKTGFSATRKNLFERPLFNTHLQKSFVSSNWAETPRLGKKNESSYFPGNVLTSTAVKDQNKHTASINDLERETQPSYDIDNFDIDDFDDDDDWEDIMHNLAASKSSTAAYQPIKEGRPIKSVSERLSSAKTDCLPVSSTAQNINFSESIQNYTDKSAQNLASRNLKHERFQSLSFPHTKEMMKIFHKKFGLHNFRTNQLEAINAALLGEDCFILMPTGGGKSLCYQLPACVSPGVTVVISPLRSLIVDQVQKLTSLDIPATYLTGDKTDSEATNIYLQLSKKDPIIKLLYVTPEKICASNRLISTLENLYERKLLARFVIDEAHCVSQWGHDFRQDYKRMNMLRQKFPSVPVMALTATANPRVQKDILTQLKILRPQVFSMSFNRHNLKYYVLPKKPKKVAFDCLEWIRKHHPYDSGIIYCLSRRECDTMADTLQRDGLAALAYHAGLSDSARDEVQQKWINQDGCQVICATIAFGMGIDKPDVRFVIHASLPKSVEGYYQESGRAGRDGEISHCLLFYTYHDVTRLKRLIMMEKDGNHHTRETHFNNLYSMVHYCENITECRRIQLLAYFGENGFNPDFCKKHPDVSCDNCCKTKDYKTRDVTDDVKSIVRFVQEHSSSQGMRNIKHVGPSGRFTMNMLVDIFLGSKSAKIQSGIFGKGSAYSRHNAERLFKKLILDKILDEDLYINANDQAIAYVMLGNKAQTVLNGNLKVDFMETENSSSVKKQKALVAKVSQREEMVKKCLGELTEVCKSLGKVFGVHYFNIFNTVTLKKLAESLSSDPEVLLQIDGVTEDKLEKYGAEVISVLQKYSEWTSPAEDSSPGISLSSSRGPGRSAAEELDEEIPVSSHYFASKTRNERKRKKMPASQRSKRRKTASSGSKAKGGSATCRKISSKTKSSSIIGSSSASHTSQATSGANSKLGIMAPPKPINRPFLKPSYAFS

With Cc1c(C(=O)O)c(O)cc2c1C(=O)c1c(O)c([C@H]3O[C@H](CO)[C@@H](O)[C@H](O)[C@H]3O)c(O)c(O)c1C2=O the Potency (3D7) was “inactive”, the Potency (CP217) was “inactive” and the Potency (CP250) was “inactive”. The Potency (CP260) was “inactive”, the Potency (CP265) was “inactive” and the Potency (CP286) was “inactive”. For the same compound, the Potency (DIV14) was “inactive”, the Potency (ECU) was “inactive” and the Potency (N140) was “inactive”. For the same compound, the Potency (P93_24) was “inactive”, the Potency (PAD) was “inactive” and the Potency (PC15) was “inactive”. The Potency (SC27B) was “inactive” and the Potency (TAB165) was “inactive”.

For Oc1cc2c(cc1O)[C@H]1c3ccc(O)c(O)c3OC[C@@]1(O)C2, the Potency [1] was “inactive”.

For Cc1cc(C)c2nc(-c3ccco3)cc(C(=O)O)c2c1, the Potency [2] was 15.8 µM (active).

For N#Cc1ccccc1CN1C(=O)S/C(=C/c2cccn2-c2cccc(C(=O)O)c2)C1=O, the Potency [3] was 67 µM (active), the Potency [4] was 21.5 µM (active) and the outcome [5] was “inactive”. For the same compound, the Potency [6] was 17.1 µM (active).

— PubChem BioAssay (NCATS)
